{"source": "PubChem BioAssay AID1347426", "about": "(Functional Genomics Laboratory (NCATS/FGL), 2020)", "note": "Out of some 31,000 sequences screened, about 1,400 (4.5%) were called active. The full list was thinned out, with actives kept by preference. Unmarked numbers belong to inactive results.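 The calls were made as follows: active = median seed-adjusted z-score above 1 or below -1; inactive = the rest.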"}
{"experiment": "Novel Modifiers of Survival Motor Neuron (SMN) Protein: Gene Identification via Genome-wide siRNA Screen", "conditions": "HEK293T SMN2-luciferase reporter, siRNA knockdown, 72 h; actives lie on both sides", "in_short": "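Each of three siRNAs per gene is reverse-transfected (1 pmol) into reporter HEK293T cells whose luciferase output tracks SMN protein level. After 72 h culture, ONE-Glo luminescence is control-normalized, log10-transformed and MAD-standardized; Common Seed Analysis deprioritizes seed-driven hits.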"}
{"sequence": "CCAACUAUCAGUGACCGUATT against CYP17A1", "median seed-adjusted z-score": "-1.39 (active)"}
{"sequence": "CCGUGAACCCAGAACAGUATT against PIP4K2A", "median seed-adjusted z-score": 0.469}
{"sequence": "CGAGAAAUUGCACAACCGATT against NACC1", "median seed-adjusted z-score": "1.59 (active)"}
{"sequence": "CCAUUGAAGAGGCUAUGAATT against SPAG7", "median seed-adjusted z-score": 0.263}
{"sequence": "CCACCAGCGUGAUCAUUGUTT against GALNT6", "median seed-adjusted z-score": -0.287}
{"sequence": "GGAAGAAUAUGUUUAGAUATT against UBE2N", "median seed-adjusted z-score": 0.995}
{"sequence": "CGAUCGUCUUCUGAUCAAATT against DPYSL2", "median seed-adjusted z-score": -0.569}
{"sequence": "CUUCAUAUCUCUUUACGUATT against PIGW", "median seed-adjusted z-score": -0.242}
{"sequence": "CCCUCGGGAUCACACUUAUTT against MFSD1", "median seed-adjusted z-score": -0.0833}
{"sequence": "CAACCAACCUGCAUCUAGATT against TRIM33", "median seed-adjusted z-score": 0.316}
{"sequence": "GCUGGUACAUGACAUCCGATT against GGT7", "median seed-adjusted z-score": 0.135}
{"sequence": "AGAGCUAUGCUUUAGGUCUTT against S100A2", "median seed-adjusted z-score": -0.0951}
{"sequence": "GAGCAUUAUGUUACACCAATT against TTC6", "median seed-adjusted z-score": 0.234}
{"sequence": "CCGUAUUUCUAGUUCCCUUTT against ZNF442", "median seed-adjusted z-score": "1.06 (active)"}
{"sequence": "GGAUGUUCCAAAUCACGGATT against MBTD1", "median seed-adjusted z-score": 0.0649}
{"sequence": "CCAUUGAUGGAGUCAGAUUTT against POLD2", "median seed-adjusted z-score": 0.97}
{"sequence": "GGAAAGUUCUUUAGACUUATT against ZNF529", "median seed-adjusted z-score": -0.243}
{"sequence": "GACUCUUCUGACUAACAUATT against DACH1", "median seed-adjusted z-score": 0.562}
{"sequence": "GACAUAUAAUGACAUAGAUTT against TRAK1", "median seed-adjusted z-score": 0.298}
{"sequence": "GCCCACUGACCAUACCUCATT against NAT6", "median seed-adjusted z-score": -0.327}
{"sequence": "GAUUUUCACUUGCAACUCATT against PDP2", "median seed-adjusted z-score": -0.0726}
{"sequence": "GAGUGGAAGUCAUACCCUATT against TTLL3", "median seed-adjusted z-score": -0.194}
{"sequence": "GGAGGGUCUUCAUCGCUGATT against POLR2C", "median seed-adjusted z-score": "-2.95 (active)"}
{"sequence": "CCAAAAGAAUAUCCGCUAATT against NLK", "median seed-adjusted z-score": 0.256}
{"sequence": "AGAACGUGCUCUUCGCUCATT against PRKAR1B", "median seed-adjusted z-score": -0.0406}
{"sequence": "CAGACUUAUUGUAACAAGATT against ENPP3", "median seed-adjusted z-score": 0.66}
{"sequence": "CGGGAGUUUUUGGAACUGATT against MMS19L", "median seed-adjusted z-score": 0.898}
{"sequence": "GAGAUAGACUUGCUGAGCATT against TRIP6", "median seed-adjusted z-score": "1.03 (active)"}
{"sequence": "GCUUUGUAGAAUUUGCAGATT against TRNAU1AP", "median seed-adjusted z-score": 0.52}
{"sequence": "GGGACGGAAUAAAUGCUCUTT against NDUFA13", "median seed-adjusted z-score": -0.138}
{"sequence": "CAUCAAUGAGGUAUACUAUTT against DYRK1B", "median seed-adjusted z-score": 0.29}
{"sequence": "GCAUCCGAGAUGUGACUAATT against DIS3", "median seed-adjusted z-score": 0.266}
{"sequence": "AGGUCAAGCUUAGUGACAATT against ZDHHC8", "median seed-adjusted z-score": 0}
{"sequence": "GCUUUACAACAAUCACAUATT against AMIGO2", "median seed-adjusted z-score": -0.258}
{"sequence": "ACGUGGAGCUCUUAGACAATT against AP1S1", "median seed-adjusted z-score": "-1.04 (active)"}
{"sequence": "GGAUUUGGAGUAGAUCAAUTT against TIAL1", "median seed-adjusted z-score": -0.985}
{"sequence": "GGUAUGGAUUGAUGCCGCATT against SLC6A2", "median seed-adjusted z-score": 0}
{"sequence": "GCUCGGACUUCAACAACUATT against PPAP2C", "median seed-adjusted z-score": "-1.12 (active)"}
{"sequence": "GGGUCUUCGUCAUGCUCUATT against GPR142", "median seed-adjusted z-score": -0.0636}
{"sequence": "GGGAGAUCCUAGAACAAGATT against TAOK1", "median seed-adjusted z-score": -0.0533}
{"sequence": "GGAGUCAAGUGAAGCAGAATT against L3MBTL2", "median seed-adjusted z-score": -0.312}
{"sequence": "CGUGUUCCGAGAAAACGAATT against PLEKHM2", "median seed-adjusted z-score": 0.593}
{"sequence": "CGAUGAACAUGUUAGACAUTT against AZIN1", "median seed-adjusted z-score": "-1.14 (active)"}
{"sequence": "GGACCUAGUGUGAGCAUAATT against COL14A1", "median seed-adjusted z-score": 0.19}
{"sequence": "CGUUCCUAAGCUACAAGAATT against TMPRSS9", "median seed-adjusted z-score": 0.106}
{"sequence": "GAAUGAAAUCAGAGUAUAATT against RNF125", "median seed-adjusted z-score": 0.204}
{"sequence": "CCUCGAUUGUCUUCCGGAATT against UBA7", "median seed-adjusted z-score": "2.41 (active)"}
{"sequence": "GCUUGAGAACUACCAGGUUTT against TAL2", "median seed-adjusted z-score": -0.395}
{"sequence": "GAAUUCGCUUCAUCCAUUUTT against POMT2", "median seed-adjusted z-score": -0.614}
{"sequence": "GUGCUACAAUUGUACAGUATT against CREM", "median seed-adjusted z-score": "-2.37 (active)"}
{"sequence": "GGUUCUUGGGUGAAGGACATT against CHGB", "median seed-adjusted z-score": "-1.29 (active)"}
{"sequence": "GCUCCUUGCUACCAUAGUATT against CCBP2", "median seed-adjusted z-score": -0.0896}
{"sequence": "GAUGAUUUUUGGAGACCUATT against TRPV5", "median seed-adjusted z-score": 0.0879}
{"sequence": "CGAGAUAACUACUUUCGGATT against RALB", "median seed-adjusted z-score": -0.534}
{"sequence": "AGGUCUGGACGACAACUAUTT against MST1", "median seed-adjusted z-score": "-1.47 (active)"}
{"sequence": "GAUAAAAACAGUCCUUUCUTT against FXYD3", "median seed-adjusted z-score": 0.254}
{"sequence": "CCCUGACUGCAACUGCUUUTT against LDLRAD2", "median seed-adjusted z-score": -0.459}
{"sequence": "CCUCAUGCCUUAAUGAUCATT against ZNF561", "median seed-adjusted z-score": -0.00904}
{"sequence": "GAAGCUUACAGAUUCGAUATT against CNTNAP2", "median seed-adjusted z-score": -0.196}
{"sequence": "AAGACAUGAUGUUCCACAATT against ADCY6", "median seed-adjusted z-score": -0.0652}
{"sequence": "GAGAAGUCGAGGCUCUUUATT against WNT6", "median seed-adjusted z-score": 0.027}
{"sequence": "AGAUGAAGCUGCAAGUGUATT against COX10", "median seed-adjusted z-score": 0.339}
{"sequence": "GCUCCACACUGAUGAAUCATT against ZNF250", "median seed-adjusted z-score": -0.00985}
{"sequence": "CAUCCACACUGCAAUGAUATT against PILRB", "median seed-adjusted z-score": 0.0351}
{"sequence": "AGACCUAGCUUUAGCACAATT against ZFAND2B", "median seed-adjusted z-score": 0}
{"sequence": "CAACAAGCGUAAGACCAAATT against SYTL5", "median seed-adjusted z-score": 0.192}
{"sequence": "UGCCCUUGGCUAUCCCUGATT against SLC30A3", "median seed-adjusted z-score": "-1.26 (active)"}
{"sequence": "CCUCAGGGAAGUACCCAAATT against RNASE8", "median seed-adjusted z-score": 0.00771}
{"sequence": "CACUCAACAUUACAGAUUUTT against ZNF514", "median seed-adjusted z-score": 0.125}
{"sequence": "GAACAACCCUAACCCAAGATT against ITGAM", "median seed-adjusted z-score": "-1.56 (active)"}
{"sequence": "AGGUGAUGUCGGUCGGAGATT against RAB24", "median seed-adjusted z-score": 0.123}
{"sequence": "CCUCAUGUCGGGCAUCUUATT against EGR4", "median seed-adjusted z-score": 0}
{"sequence": "GAAACUUGAUUGAUCUUUATT against MITF", "median seed-adjusted z-score": -0.249}
{"sequence": "CCAGGUUUAUGUAGAAGUUTT against NMI", "median seed-adjusted z-score": 0.982}
{"sequence": "CAACGACCGGAGGUAUAAATT against BPGM", "median seed-adjusted z-score": 0.408}
{"sequence": "CACGGUAUAUGUUAGAGUATT against DSG3", "median seed-adjusted z-score": 0}
{"sequence": "GAACCAAGAUCAUUAUGCATT against DNAJC2", "median seed-adjusted z-score": -0.0357}
{"sequence": "GUUUGCAUGUGACAAUGGATT against PPTC7", "median seed-adjusted z-score": 0.49}
{"sequence": "CCAAAAUGUUUCAUCCAAATT against UBE2B", "median seed-adjusted z-score": 0.333}
{"sequence": "GCAAGGAGCUAGAGCCUUUTT against MOBKL2B", "median seed-adjusted z-score": -0.613}
{"sequence": "CAUUAAAGGUUUACCCAAUTT against IDH1", "median seed-adjusted z-score": 0.421}
{"sequence": "CAGUGUCCAUGUACCUCUUTT against SLC37A4", "median seed-adjusted z-score": -0.00202}
{"sequence": "GAAGAUUGCUAAUGACAAUTT against GOT1", "median seed-adjusted z-score": 0.0103}
{"sequence": "UGACCGAUGUCUUCCUUAUTT against RHOQ", "median seed-adjusted z-score": -0.328}
{"sequence": "CUAUAACUGUUCGUGCUUATT against USP47", "median seed-adjusted z-score": 0.3}
{"sequence": "GUCUUUAAUGCGCACUAUATT against FEZF1", "median seed-adjusted z-score": 0.155}
{"sequence": "GGCUAUAUCGUCACAAUGATT against ABCA4", "median seed-adjusted z-score": "-1.09 (active)"}
{"sequence": "GGUUCUGAAAUGUUCGUCATT against ZDHHC22", "median seed-adjusted z-score": 0.00446}
{"sequence": "CCCUAAAGUUAAUCACCCATT against NUCB2", "median seed-adjusted z-score": 0.45}
{"sequence": "GAAACUGGACAGUAAGAAATT against HDAC4", "median seed-adjusted z-score": -0.0988}
{"sequence": "AGAAAGUGUACGACCCAAATT against NUCB1", "median seed-adjusted z-score": 0.232}
{"sequence": "CCUUUUACAUGUUCUAUUUTT against SIVA1", "median seed-adjusted z-score": 0.0451}
{"sequence": "CCUCGAUAUUUUAACCUUUTT against EID2", "median seed-adjusted z-score": "-1.04 (active)"}
{"sequence": "GUCUAGAUGAUCACAAGUATT against PSMD1", "median seed-adjusted z-score": "-1.61 (active)"}
{"sequence": "GCUAAAUGGAGGAGACUAATT against HHEX", "median seed-adjusted z-score": -0.428}
{"sequence": "GAAUGGUCCUAUAUCUCAATT against LARP5", "median seed-adjusted z-score": -0.144}
{"sequence": "CACCGGUGAGAUUCCCUAUTT against ZNF546", "median seed-adjusted z-score": 0.497}
{"sequence": "GCUCAGCAUUGUCUGCAAATT against RNASE6", "median seed-adjusted z-score": 0.832}
{"sequence": "GGGAAAGCUGGACUACUAATT against PIK3CB", "median seed-adjusted z-score": 0.0911}
{"sequence": "CAGUAGUGUUGGUAGACCATT against HADH", "median seed-adjusted z-score": "1.11 (active)"}
{"sequence": "GAACUGUCCGAAUCUAAUUTT against CNTNAP1", "median seed-adjusted z-score": 0.176}
{"sequence": "AGAACAAAGACCUAAUGGATT against TNNT3", "median seed-adjusted z-score": -0.293}
{"sequence": "GCGUGGAAAUUGUACCCGUTT against MBNL3", "median seed-adjusted z-score": -0.189}
{"sequence": "GGAGUGCUAGAAUCUACUATT against HEPH", "median seed-adjusted z-score": -0.293}
{"sequence": "GGCCUUUCCUUUACUGUCATT against ABCC4", "median seed-adjusted z-score": "-1.66 (active)"}
{"sequence": "UGAGGAUAGUGGGUCUGUATT against MEIS3", "median seed-adjusted z-score": 0.207}
{"sequence": "GCAACUUCUUAAGACUAAATT against DBR1", "median seed-adjusted z-score": 0.438}
{"sequence": "CAACGGCAGGAAAUUCUAATT against KLRA1", "median seed-adjusted z-score": 0.918}
